# In PubChem BioAssay (NCATS):
# Values joined by “and” are separate entries in the source; they are usually repeats but may differ in a detail not shown here. Identical values can stand only once. Records with an inconclusive call do not appear. Active and inactive are the calls of the source. Unless noted, calls come from the whole dose curve; as a rule, active = well fitted curve in the direction sought with a large enough effect; inconclusive = small, poorly fitted or top-dose-only effect, or another doubt; inactive = no such curve, though single readings can be large; an effect the other way counts as inactive or inconclusive.
# Columns and labels:
# [1] = target: T1, Hexokinase-4 (Homo sapiens) + Glucokinase regulatory protein (Homo sapiens) (UniProt P35557+Q14397); assay: qHTS assay for inhibitors of recombinant human GCK-GKRP interaction: ADP-Glo assay (AID 743206);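 note: plate controls were DMSO plus enzyme for no effect and no enzyme for full effect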
# T1 sequence (P35557 whole entry, looked up): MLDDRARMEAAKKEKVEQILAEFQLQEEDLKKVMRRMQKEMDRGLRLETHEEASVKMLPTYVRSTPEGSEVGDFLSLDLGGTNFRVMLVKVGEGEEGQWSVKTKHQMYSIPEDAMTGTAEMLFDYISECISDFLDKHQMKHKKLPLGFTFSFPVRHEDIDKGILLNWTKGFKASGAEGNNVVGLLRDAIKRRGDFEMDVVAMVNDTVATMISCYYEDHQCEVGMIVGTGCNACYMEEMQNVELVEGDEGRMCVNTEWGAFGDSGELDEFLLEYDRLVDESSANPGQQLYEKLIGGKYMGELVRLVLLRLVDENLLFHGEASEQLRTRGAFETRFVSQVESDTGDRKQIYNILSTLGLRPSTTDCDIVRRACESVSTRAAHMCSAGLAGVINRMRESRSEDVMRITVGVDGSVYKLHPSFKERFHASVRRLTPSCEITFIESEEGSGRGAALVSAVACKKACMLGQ
# T1 sequence (Q14397 whole entry, looked up): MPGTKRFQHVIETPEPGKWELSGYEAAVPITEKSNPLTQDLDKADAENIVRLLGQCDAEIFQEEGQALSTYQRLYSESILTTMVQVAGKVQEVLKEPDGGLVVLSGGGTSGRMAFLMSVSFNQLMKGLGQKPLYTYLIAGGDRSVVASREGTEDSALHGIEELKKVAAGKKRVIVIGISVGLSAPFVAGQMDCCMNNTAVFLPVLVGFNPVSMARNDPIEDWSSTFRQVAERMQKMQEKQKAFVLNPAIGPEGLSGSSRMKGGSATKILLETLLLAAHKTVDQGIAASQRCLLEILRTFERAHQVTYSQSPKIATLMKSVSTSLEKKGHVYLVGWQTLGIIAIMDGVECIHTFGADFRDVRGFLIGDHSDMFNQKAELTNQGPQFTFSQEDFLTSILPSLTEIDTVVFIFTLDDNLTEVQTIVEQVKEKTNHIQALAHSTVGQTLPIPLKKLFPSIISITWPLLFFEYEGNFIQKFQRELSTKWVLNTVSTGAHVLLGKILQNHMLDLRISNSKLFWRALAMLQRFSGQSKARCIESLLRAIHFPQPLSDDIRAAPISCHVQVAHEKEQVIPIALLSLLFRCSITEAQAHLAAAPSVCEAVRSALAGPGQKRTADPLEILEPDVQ
# Method in brief: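 Pin-transferred compounds meet a 15 nM GST-GCK/15 nM FLAG-GKRP/2 uM S6P mix (dispense concentrations). ATP is then added to 0.4 mM final with 5 mM glucose, and the reaction runs 60 min at room temperature. ADP is quantified luminescently.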
# [2] = target: T1, Hexokinase-4 (Homo sapiens) + Glucokinase regulatory protein (Homo sapiens); assay: qHTS assay for inhibitors of recombinant human GCK-GKRP interaction: HTRF assay (AID 743207);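 note: 0% = DMSO with GCK present and -100% = DMSO wells lacking GCK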
# Method in brief: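 Steps: dispense GCK–GKRP complex (5 nM each, GST- and FLAG-tagged) with 2 uM S6P; pin in compounds; add XL665/Eu-cryptate-labelled antibodies; incubate 60 min at room temperature; read time-resolved FRET at 665 and 615 nm.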
# [3] = qHTS Assay for Identifying Gametocytocidal Compounds (AID 743244); note: potency is the fitted concentration of half-maximal effect;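 for max response: % is set by controls: 0 for no effect and ±100 for the full control effect; actives lower the fluorescent signal which means gametocytes are killed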; conditions: P. falciparum 3D7 stage III-V gametocytes, alamarBlue, 72 h; max response: stronger effect = lower value
# Method in brief: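 Stage III–V gametocytes of P. falciparum 3D7 were seeded at 20,000 cells/well onto pre-dispensed compounds. After 72 h, 37 °C, 5% CO2, alamarBlue was added for another 24 h.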
# [4] = qHTS assay for cell viability of HEK293 cells (AID 743288); conditions: ATP luminescence (CellTiter-Glo), 18 h, stronger effect = lower value; note: % is set by controls: 0 for no effect and ±100 for the full control effect; nearly all actives have a fitted effect of over 50% in size
# Method in brief: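 Quantitative high-throughput screen: compounds were pinned onto parental HEK293 cells (2,000 per well) after a minimum 5 h settling at 37 C, incubated 18 h at 37 C, and intracellular ATP measured by luciferase luminescence.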
# [5] = qHTS assay for cell viability of the p53RE-bla HCT-116 cell line (AID 743292); note: nearly all actives have a fitted effect of over 55% in size; note: potency is the fitted concentration of half-maximal effect
# Method in brief: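 Compound-exposed HCT-116 (p53RE-bla) cells, 4,000 per well, were kept 16 h at 37 C following a 5 h preincubation. Cell number was estimated from total ATP by CellTiter-Glo luminescence read after 30 min at room temperature.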
# [6] = qHTS profiling for inhibitors of Plasmodium falciparum (3D7) proliferation (AID 743322);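 note: infected erythrocytes exposed to compound for 72 h before lysis; 100% = DMSO vehicle wells and 0% = 0.29 µM artemisinin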; conditions: P. falciparum 3D7 proliferation; at 28.7 µM (top of the series)
# Method in brief: (§1)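 Parasite DNA was quantified by SYBR Green I fluorescence (ex 485, em 535 nm) after overnight lysis in saponin/Triton buffer at room temperature. Cultures at 0.3% parasitemia and 2.5% hematocrit were first exposed to compound for 72 h at 37 C; signals were normalised to artemisinin (0.29 uM) and vehicle wells.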
# [7] = qHTS profiling for inhibitors of Plasmodium falciparum (DD2) proliferation (AID 743323; call rule not given here); conditions: lower = more inhibition; at 28.7 µM (top of the series)
# Method in brief: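 Parasite proliferation measured via DNA-dye fluorescence, as uninfected erythrocytes lack DNA. Cultures at 0.3% parasitemia and 2.5% hematocrit incubated 72 h with compound; signal scaled between vehicle and 0.29 uM artemisinin wells.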
# [8] = qHTS profiling of the MIPE4 collection as inhibitors of Plasmodium falciparum (3D7) proliferation (AID 743344; call rule not given here;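 note: scaled between DMSO vehicle wells and 0.29 µM artemisinin as full inhibition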); conditions: P. falciparum 3D7 in erythrocytes, SYBR Green DNA fluorescence, 72 h; at 28.5 µM (top of the series) unless noted
# Source text: Plasmodium falciparum is a virulent malarial parasite that kills 1-2 million people worldwide each year. Transmitted by mosquitoes, the sporozoite form of the parasite enters the blood stream to infect hepatocytes, where they become merozoites that infect red blood cells (erythrocytes). Within erythrocytes, merozoites begin a […] cycle of growth and division, after which the parasite is released to infect new red blood cells. Gametocytes, which form within erythrocytes as well, circulate in the bloodstream and are ingested by the mosquito, thereby completing the life cycle. To profile malarial isolates for differential chemical responses and to identify inhibitors of malarial growth, an assay that measures P. falciparum growth and replication within erythrocytes was employed. […] Because mature erythrocytes lack DNA, only Plasmodium-derived DNA is detected.
# The SYBR Green viability assay was adapted from a method described previously (Plouffe et al., 2008). […] The following morning, fluorescence intensity at 485(14) nm excitation and 535(25) nm emission wavelengths was measured on an EnVision (Perkin Elmer) plate reader. Plate reads were normalized relative to the control inhibitor (0.29 uM artemisinin) and vehicle (DMSO) wells present on each plate and then corrected by an algorithm using vehicle-only control plates at the beginning and end of the compound plate stack.
# [9] = qHTS profiling of the MIPE4 collection as inhibitors of Plasmodium falciparum (DD2) proliferation (AID 743345; call rule not given here); conditions: P. falciparum Dd2 in erythrocytes, SYBR Green DNA, 72 h; at 28.5 µM (top of the series) unless noted
# Method in brief: as §1
# [10] = qHTS profiling of the MIPE4 collection as inhibitors of Plasmodium falciparum (DD2) proliferation (Rep 2) (AID 743346; call rule not given here); conditions: P. falciparum Dd2 in erythrocytes, SYBR Green DNA, 72 h; at 28.5 µM (top of the series) unless noted
# Method in brief: as §1
compound,measurement,setting,value
CN(C)c1cc2c(Nc3ccc4c(cnn4Cc4ccccc4)c3)ncnc2cn1,outcome,[1],inactive
same,outcome,[2],inactive
CCOC(=O)NNc1ccc(N(CC)CC(C)O)nn1 (stereo not drawn),max response,[3],0.172% (inactive)
CN1C(=O)CC(C)(c2ccccc2)C1=O (stereo not drawn),max response,[3],-8.12% (inactive)
C1=CC2C3C=CC(C3)C2C1 (stereo not drawn),max response,[3],-11.9% (inactive)
same,max response,[4],-14.2% (inactive)
same,Potency,[5],inactive
O=C(Nc1ccc(Cl)cc1)Nc1ccc(Cl)c(Cl)c1,Potency,[5],inactive
same,remaining parasite growth % (stronger effect = lower value),[6],-1.23%
same,"activity, percent of control",[7],-0.0718%
CC(C)(C)c1ccc(O)c(O)c1,max response,[4],-4.72% (inactive) and -5.96% (inactive)
same,Potency,[5],inactive
CCN(CC)CCOc1ccc(/C(=C(\Cl)c2ccccc2)c2ccccc2)cc1,Potency,[5],70.8 µM (active)
CC(C)C(C)(C)C(C)(C)C(C)(C)S,max response,[3],40.1% (inactive)
same,max response,[4],6.58% (inactive) and -3.43% (inactive)
same,Potency,[5],inactive
NCC[C@H](O)C(=O)N[C@@H]1C[C@H](N)[C@@H](O[C@H]2O[C@H](CN)[C@@H](O)[C@H](O)[C@@H]2O)[C@H](O)[C@@H]1O[C@H]1O[C@H](CO)[C@@H](O)[C@H](N)[C@@H]1O,"parasite growth, % of DMSO control",[8],98% [at 0.217 µM]
same,"parasite growth remaining, % of DMSO control (lower = more inhibition)",[9],89.8% [at 0.217 µM]
same,"parasite growth, % of control (lower = inhibition)",[10],163% [at 0.217 µM]
CC(C(=O)O)c1ccc(/C=C2\CCCCC2=O)cc1 (stereo not drawn),max response,[3],-9.38% (inactive)
C[C@H]1C[C@H]2[C@@H]3CCC4=CC(=O)C=C[C@]4(C)[C@H]3C(=O)C[C@]2(C)[C@@]1(O)C(=O)CO,max response,[3],-0.729% (inactive)
CC(=O)OC/C=C(C)/C=C/C=C(C)/C=C/C1=C(C)CCCC1(C)C,max response,[3],-2.65% (inactive)
same,max response,[4],-22.5% (inactive) and -3.76% (inactive)
same,Potency,[5],inactive
CCCCCCCCCCCC[N+](C)(C)Cc1ccccc1,Potency,[3],5.01 µM (active)
same,max response,[4],-18.2% (inactive)
same,Potency,[5],inactive
COC(=O)c1c(Cl)c(Cl)c(C(=O)OC)c(Cl)c1Cl,max response,[4],-7.06% (inactive)
same,Potency,[5],inactive
Cc1ccc(O)cc1,max response,[3],-13.3% (inactive) and 9.92% (inactive)
same,max response,[4],0.239% (inactive)
same,Potency,[5],inactive
CCCCCCCCCCCCCCCC[n+]1ccccc1,max response,[4],-27.3% (inactive)
same,Potency,[5],inactive
O=C(O)[C@H](O)[C@@H](O)[C@H](O[C@@H]1O[C@H](CO)[C@H](O)[C@H](O)[C@H]1O)[C@H](O)CO,max response,[3],-7.07% (inactive)
CCCC(=O)c1cc(O)c(O)cc1O,max response,[3],30.2% (inactive)
same,max response,[4],-20% (inactive)
same,Potency,[5],inactive
Brc1ccccc1-c1ccccc1,max response,[3],-19.3% (inactive)
same,max response,[4],-7.8% (inactive)
same,Potency,[5],inactive
Nc1ccc(O)cc1,max response,[4],-8.77% (inactive)
same,Potency,[5],inactive
O=C(Oc1ccccc1)c1ccccc1O,max response,[3],7.75% (inactive)
same,max response,[4],1.49% (inactive) and 4.97% (inactive)
same,Potency,[5],inactive
O=C(c1ccccc1)c1ccccc1,max response,[3],-8.14% (inactive)
same,max response,[4],-5.39% (inactive) and 4.23% (inactive)
same,Potency,[5],inactive
CC(NCCC(c1ccccc1)c1ccccc1)c1ccccc1 (stereo not drawn),Potency,[3],12.6 µM (active)
same,"parasite growth, % of DMSO control",[8],9.45%
same,"parasite growth remaining, % of DMSO control (lower = more inhibition)",[9],9.26%
same,"parasite growth, % of control (lower = inhibition)",[10],16.7%
Nc1cccc2c(N)cccc12,max response,[4],-10.7% (inactive) and -9.55% (inactive)
same,Potency,[5],inactive
O=C(NO)c1ccccc1,max response,[3],14.9% (inactive)
same,max response,[4],-10.3% (inactive)
same,Potency,[5],inactive
CCOC(=O)C1=C(C)NC(C)=C(C(=O)OCC)C1c1ccccc1/C=C/C(=O)OC(C)(C)C,max response,[3],4.06% (inactive)
Cc1ncc(CO)c(CO)c1O,max response,[3],-15.9% (inactive)
same,max response,[4],-15.6% (inactive)
same,Potency,[5],inactive
CCCCC(CC)COC(=O)c1ccccc1C(=O)O (stereo not drawn),max response,[3],-17.7% (inactive)
same,max response,[4],-6.66% (inactive) and 0.856% (inactive)
same,Potency,[5],inactive
Nc1c2ccccc2nc2ccccc12,Potency,[3],10 µM (active)
same,Potency,[5],inactive
O=C(O)CCC(=O)OC[C@@H](NC(=O)C(Cl)Cl)[C@H](O)c1ccc([N+](=O)[O-])cc1,max response,[3],-4.91% (inactive)
OCCOCCN1CCN(C(c2ccccc2)c2ccc(Cl)cc2)CC1 (stereo not drawn),max response,[3],-10.6% (inactive)
same,max response,[4],-17.9% (inactive)
same,Potency,[5],inactive
CN1C(=O)c2ccccc2C1=O,max response,[3],10.3% (inactive)
same,max response,[4],-9.41% (inactive)
same,Potency,[5],inactive
CC(C)(c1ccc(O)cc1)c1ccc(O)cc1,max response,[3],-6.17% (inactive)
same,max response,[4],0.899% (inactive) and -7.06% (inactive) and -9.11% (inactive)
same,Potency,[5],inactive
C[C@@H](O[C@H]1OCCN(Cc2n[nH]c(=O)[nH]2)[C@H]1c1ccc(F)cc1)c1cc(C(F)(F)F)cc(C(F)(F)F)c1,max response,[3],16.6% (inactive)
